# Screens from PubChem.
# An excerpt weighted towards active compounds, which were near 19% of everything screened.
# TDP1 cell CPT = growth inhibition of DT40 Tdp1-/-;hTDP1 cells with camptothecin (screen for TDP1 inhibitors); chicken DT40 Tdp1-/-;hTDP1 cells + 20 nM CPT, ATP luminescence, 48 h; Potency, µM (titrated, usually from 46.2 µM), without a hit: at the highest dose activity change, negative = growth inhibition, actives largely listed as inhibitors; 420,000 compounds, 12% hits; AID 686979; also: potency is read from the fitted curve at half-maximal effect; nearly all actives have a fitted effect of over 55% in size
#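 Chicken DT40 Tdp1-/- cells complemented with human TDP1, 400 cells/well, exposed to compounds plus 20 nM camptothecin for at least 48 h at 37 C; viability read as ATP content by CellTiter-Glo luminescence.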
# TDP1 cell noCPT = qHTS for Inhibitors of human tyrosyl-DNA phosphodiesterase 1 (TDP1): qHTS in cells in absence of CPT | DT40 Tdp1-/- hTDP1 cells, no CPT, ATP luminescence, 48 h | Potency, µM (top dose mostly 46.2 µM), for the others: top-dose activity change, negative = growth inhibition, hits mostly inhibitors | 420,000 compounds, 15% hits | AID 686978, 2013; also: potency is read from the fitted curve at half-maximal effect; nearly all actives have a fitted effect of over 55% in size
#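 Growth kinetics read by CellTiter-Glo luminescence after ≥48 hr at 37 °C. Cells: DT40 Tdp1-/- stably carrying human TDP1, 400 per well, compound exposure in the absence of CPT (DMSO vehicle).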
# HT1080NT lethal = kills 2HG-producing HT-1080-NT fibrosarcoma cells; HT-1080-NT fibrosarcoma viability, CellTiter-Glo ATP luminescence, 48 h; Potency, µM (series often up to 46.1 µM), inactives show top-dose activity, negative = less viability, actives largely listed as cytotoxic; 360,000 compounds, 1.6% hits; AID 686970;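 also: NT is the 2HG producing partner of a matched IDH1 knockdown line; potency is read from the fitted curve at half-maximal effect; 0% = DMSO-treated cells and -100% = media-only wells without cells; nearly all actives have a fitted effect of over 55% in size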
#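 Fibrosarcoma NT cells, 750 per well in 5% FBS RPMI, were exposed to compound for 48 hours. Viability: CellTiter-Glo luminescence.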
# HT1080 IDH1KD tx = kills HT-1080 cells with IDH1 knockdown. 360,000 compounds, 2% hits. AID 686971. HT-1080 IDH1 knockdown viability, ATP luminescence, 48 h. Potency, µM (titrated, usually from 46.1 µM), for inactives: at the highest dose activity, negative = toxicity, usual class: cytotoxic;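 also: potency is read from the fitted curve at half-maximal effect; 0% = DMSO wells and -100% = cell-free medium wells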
#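 IDH1KD HT-1080 cells, 750/well, RPMI + 5% FBS; compound pinned after 2 h settling; 48 h, 37 °C; CellTiter-Glo luminescence; % activity normalised to DMSO and no-cell wells; curves fitted, classed by r2 and efficacy.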
# IL-1B inflam inh = inflammasome signaling inhibition, IL-1 beta readout. THP-1 LPS/ATP IL-1B secretion, AlphaLISA, 16 h; stronger effect = lower value. activity change, % at 57.5 µM. 360,000 compounds, 4.7% hits. AID 743279; in the data active = activity change below about -50%; inconclusive = mostly about -30% to -49%
#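 Secreted IL-1B measured by AlphaLISA bead assay after 16 h compound exposure of THP-1 cells; compounds (final up to 57.5 uM) added 1 h before LPS (250 ng/mL) and ATP (1.25 mM) stimulation; lower signal means less secretion.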
# * = called active by the depositor; ? = inconclusive; . = no result shown; [ ] = another dose, or the depositor's remark. Unless noted, calls follow the shape of the dose curve; as a rule, active = well fitted curve in the direction sought with a large enough effect; inconclusive = small, poorly fitted or top-dose-only effect, or another doubt; inactive = no such curve, though single readings can be large; an effect the other way counts as inactive or inconclusive. Unless noted, % is scaled to controls: 0 for no effect and ±100 for the full control effect.
SMILES,TDP1 cell CPT,TDP1 cell noCPT,HT1080NT lethal,HT1080 IDH1KD tx,IL-1B inflam inh
COCCNC(=O)CSc1c2c(nc3ccc(Cl)cc13)CCCC2,16µM*,?,-21%,-29%,?
CC(=C/c1ccco1)/C=N/NC(=O)c1nnn(-c2nonc2N)c1CN(C)C,-7%,-21%,8%,16%,0
COc1cc(-c2coc3c(C(=O)NC4CCCCC4)cccc23)ccc1O,18µM*,?,16µM*,21µM*,?
Cc1cc(C(=O)C(C)OC(=O)c2ccc(NC(=O)CC#N)cc2)c(C)n1-c1ccccc1 (centres undefined),?,18µM*,?,-27%,-56*
COc1ccc(C(=O)N/N=C\C(C)=C\c2ccccc2)cc1OC,?,16µM*,-8%,-5%,-94*
CN(C)CCCNS(=O)(=O)c1ccc(-n2nnc3ccccc32)c([N+](=O)[O-])c1,?,?,?,-15%,34
COc1ccc(/C=N/NC(=O)c2cccnc2)cc1CN1CCCc2ccccc21,?,12µM*,-8%,-9%,4
C[C@@H]1CN([C@@H](C)CO)C(=O)c2cc(N(C)C)ccc2O[C@@H](C)CCCCO[C@@H]1CN(C)Cc1ccc2c(c1)OCO2,16µM*,16µM*,12%,10%,-26
O=C(NCCNC(=O)c1ccc(-c2ccc(Cl)c(Cl)c2)o1)c1cnccn1,?,15µM*,-15%,?,-74*
COc1ccc(OC)c(C(=O)N2CCOc3ccc(C(C)(O)CN(C)C)cc3C2)c1 (centres undefined),9%[9.04 µM],-11%,.,.,.
CCN1C(=O)[C@H]2[C@@H](c3ccc(-c4ccc(F)cc4)c(OC)c3)N3CCCC[C@@]3(C(=O)OC)[C@H]2C1=O,23µM*,16µM*,-29%,-14%,-74*
Cc1cccc(C(=O)NCCC(=O)Nc2ccc(C)c(F)c2)c1,-4%,?,-7%,1%,-10
C[C@@H]1CC2OC(=O)[C@@]3(C)C(=O)CC[C@@](C)(C23)[C@@]1(O)CCc1ccoc1 (some centres undefined),0%,1%,-3%,-7%,8
Cc1ccc(-n2nc3c(N4CCC(C(=O)N5CCCCC5)CC4)nnc(C)c3c2C)cc1,?,23µM*,.,.,.
CC1(C)Cc2nc3oc4c(N(CCO)Cc5ccccc5)ncnc4c3cc2CO1,21µM*,21µM*,-19%,-6%,-19
COc1ccccc1C(=O)OCc1cc(=O)n2ccsc2n1,2%,-5%,0%,6%,-5
Cc1ccc(C(=O)CC(=O)COc2ccc(Cl)cc2C)cc1,4.1µM*,5.8µM*,?,?,9
COc1cccc(CC(=O)OC(C)C(=O)Nc2ccc(N3CCOCC3)cc2)c1 (centres undefined),0%,?,-1%,2%,-9
COc1ccc(OC)c(Cc2nnc(CCC(=O)NC3C4CC5CC(C4)CC3C5)o2)c1 (centres undefined),-20%,?,-1%,3%,5
COc1cccc(NC(=O)CN(C)C(=O)c2oc3c(ccc4ccccc43)c2C)c1,12%,?,-28%,-8%,3
CCOc1ccccc1N(C)C(=O)c1nn(-c2ccc(C)cc2)c(=O)c2c1c1ccccc1n2C,-6%,-13%,.,.,.
COC(=O)Cc1ccc(NC(=S)NCc2ccccc2Cl)cc1,?,-37%,?,0%,15
COc1ccc(N2CCc3c(C)nc4c(OC)cc(OC)cc4c32)cc1,23µM*,15µM*,?,23µM*,.
Cc1ccc(NC(=O)C(c2ccccc2)c2ccccc2)c(O)c1,1%,7%,-24%,-25%,-56*
CNC(=S)NN=C(C)CCCC(C)=NNC(=S)NC,0.16µM*,0.021µM*,11%,20%,-105*
SMILES,TDP1 cell CPT,TDP1 cell noCPT,HT1080NT lethal,HT1080 IDH1KD tx,IL-1B inflam inh
Cc1cccc(N2C(=O)/C(=C/c3cccnc3)SC2=S)c1,?,-27%,-10%,-15%,-9
COc1ccc(N=C2S/C(=C\c3cc(C)n(C)c3C)C(=O)N2C)cc1,?,6.5µM*,-25%,-24%,-19
COC(=O)N1CCC2(CCCN(Cc3nccs3)C2)CC1,7%,-12%,.,.,.
COc1ccc2c(C)cc(=O)oc2c1,3%,-8%,27%,5%,-19
Cc1cccc2sc(NNC(=O)C3=COCCO3)nc12,13µM*,?,-15%,-11%,-5
N#CC1(Nc2cccc(Cl)c2)CCCC1,8%,-23%,2%,4%,9
Cc1cc(N2CCN(C(=O)/C=C/C(=O)O)CC2)c2ccccc2n1,1%,-2%,0%,-1%,10
COC(=O)C[C@H]1C=C[C@H](NC(=O)c2cccc(F)c2)[C@@H](CO)O1,4%,20%,11%,15%,20
CC(Oc1cccc(Cl)c1)C(=O)Nc1nc(-c2ccccn2)cs1 (centres undefined),3.3µM*,5.2µM*,?,-26%,-101*
COC(=O)COc1ccc2c(c1)O/C(=C\c1cccc([N+](=O)[O-])c1)C2=O,18µM*,13µM*,2%,-1%,-1
COC(=O)c1ccccc1NC(=O)CSc1nc2ccsc2c(=O)n1Cc1ccc(C(=O)O)cc1,-22%,-19%,14%,8%,1
CCNc1nc(N)c(C(=C(C#N)C#N)c2ccccc2)s1,?,?,-15%,-23%,-75*
CCCCN(C(=O)c1cccc(S(=O)(=O)N2CCN(Cc3ccccc3)CC2)c1)c1ccccc1,?,16µM*,-5%,?,-17
CCCn1c(SCC(=O)Nc2ccc(S(=O)(=O)N(C)C)cc2)n[nH]c1=O,13%,-3%,4%,1%,23
Cn1nc(C(=O)N2CCN(S(=O)(=O)c3ccc(Cl)cc3)CC2)c2ccccc2c1=O,?,23µM*,-12%,-15%,12
N#CC1(NC(=O)COc2cccnc2[N+](=O)[O-])CCCCC1,-3%,-16%,-1%,-2%,0
O=C(Nc1cc(F)ccc1F)C1CCCN(c2ncnc3c2nc2n3CCCCC2)C1 (centres undefined),15µM*,13µM*,-1%,2%,16
Cc1ccc(S(=O)(=O)N2C[C@H]3N(C(=O)OC(C)C)N(C(=O)OC(C)C)C[C@H](OC(=O)Nc4c(C)noc4C)[C@@]3(O)C2)cc1,?,?,6%,5%,-51*
O=C(/C=C\c1ccccc1OC(=O)c1ccccc1F)c1cc2ccccc2o1,8.2µM*,15µM*,16µM*,?,-104*
Oc1ccccc1Nc1ccccn1,0%,-9%,-5%,-13%,-6
CCOC(=O)c1cc2c(=O)n3ccccc3nc2n(Cc2ccco2)c1=NC(=O)c1cccc(C)c1,23µM*,?,.,.,.
O=C(NNC(=O)C1CCCC1)c1cc([N+](=O)[O-])cc([N+](=O)[O-])c1,1%,-12%,2%,0%,6
Cc1cc(=O)[nH]c2nnc(SCc3cccc(C(F)(F)F)c3)n12,15%,?,.,.,.
